In the library only some 3% were active in any assay of this set; here they are far more common.
Rv3671c protease: inhibitors of M. tuberculosis serine protease Rv3671c; inhibition, % at 5.96 µM; AID 2606; P9WHR9; actives 0.048% (n = 320,000); in the data active means inhibition above about 38%;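 further: extracellular domain of Rv3671c used as enzyme; 0% = enzyme with DMSO and 100% = no enzyme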
Target sequence (P9WHR9 whole entry, looked up, the tested form may be a part): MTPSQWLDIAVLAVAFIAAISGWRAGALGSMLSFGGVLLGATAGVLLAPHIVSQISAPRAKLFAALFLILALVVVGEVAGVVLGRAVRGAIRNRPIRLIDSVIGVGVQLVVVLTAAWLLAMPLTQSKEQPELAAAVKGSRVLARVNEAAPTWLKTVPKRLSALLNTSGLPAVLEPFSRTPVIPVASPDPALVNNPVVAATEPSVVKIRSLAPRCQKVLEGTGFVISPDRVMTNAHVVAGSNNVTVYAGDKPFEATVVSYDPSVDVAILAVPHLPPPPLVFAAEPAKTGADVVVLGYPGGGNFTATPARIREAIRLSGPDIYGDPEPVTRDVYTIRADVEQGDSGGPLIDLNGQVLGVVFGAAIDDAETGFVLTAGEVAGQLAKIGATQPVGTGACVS
GDH-TPI inh: inhibits GDH-TPI coupling enzymes, artifact for Mtb FBA screen; GDH-TPI coupled enzyme counterscreen, NADH absorbance; inhibition, % at 4.8 µM; actives 1.2% (n = 360,000); in the data active means inhibition above about 30%;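 further: 0% = DMSO wells and 100% = wells lacking the enzyme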
Mtb FBA inh: Mtb fructose-bisphosphate aldolase inhibition. P9WQA3. purified M. tuberculosis FBA, fluorescence read-out. inhibition, % at 1 µM. actives 2.3% (n = 360,000). AID 588726; in the data active means inhibition above about 27%;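 further: 0% = vehicle and 100% = reference inhibitor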
BioA inh: inhibitors of Mycobacterium tuberculosis BioA enzyme; actives 0.096% (n = 360,000); inhibition, % at 9.99 µM; purified M. tuberculosis BioA enzyme, plate reader; AID 602481; in the data active means inhibition above about 40%
FadD28 binding: inhibitors of Mycobacterium tuberculosis FadD28 bisubstrate binding; FadD28 bisubstrate probe binding, fluorescence polarization; inhibition, % at 12.5 µM; actives 0.22% (n = 360,000); AID 588549; in the data active means inhibition above about 8.5%, passing the limit was not always enough
Active calls of the source: *; / = no result given; + = active, no number.

SMILES	Rv3671c protease	GDH-TPI inh	Mtb FBA inh	BioA inh	FadD28 binding
COc1ccc(S(=O)(=O)N(C)C[C@@H]2OCCCC[C@H](C)Oc3ccc(NS(=O)(=O)c4ccccc4)cc3C(=O)N([C@H](C)CO)C[C@H]2C)cc1	/	/	/	0.0	/
Cc1cccc(-c2cccc3nccn23)c1	/	8.4	+	1.1	-3.7
C[C@@H]1CN([C@@H](C)CO)C(=O)Cc2cc(N(C)C)ccc2O[C@H]1CN(C)S(C)(=O)=O	/	/	/	-0.1	/
Cc1noc(C)c1NC(=O)Nc1ccc2c(c1)C(=O)N([C@H](C)CO)C[C@H](C)[C@@H](CN(C)C(=O)CCCN(C)C)OCCCC[C@H](C)O2	/	/	/	2.2	/
COc1cccc(OCCn2c(C)c(/C=N/n3cnnc3)c3ccccc32)c1	-13.8	33.6*	-0.2	-1.6	-3.0
Cc1ccc(C(=O)N=c2sccn2C)o1	-3.7	32.9*	-2.2	-1.7	-0.4
COc1ccc(-c2cc(C(F)(F)F)nc(SCC(N)=O)n2)cc1	-1.8	14.3	114.2*	-2.3	-3.0
O=C(/C=C/N1CCOCC1)c1ccc(-c2ccccc2)cc1	-16.7	38.0*	-4.8	-0.1	-2.6
C=CCn1c(N)c(C(=O)NCCC2=CCCCC2)sc1=S	-3.7	35.0*	2.2	0.6	1.0
Nc1c(Cl)ncnc1N/N=C/c1cccc(O)c1	-2.1	41.5*	-2.1	/	0.4
Cc1cccc(NC(=O)CN2C(=O)N/C(=C/c3cc(C)n(-c4ccncc4)c3C)C2=O)c1	-23.5	13.6	-0.9	-0.2	10.6*
Cc1ccc(N(C)S(=O)(=O)c2cccc(C(=O)Oc3ccc4c(C)cc(=O)oc4c3)c2)cc1	-13.1	1.5	131.3*	/	-0.6
Cc1ccc(-n2ccc(=O)c(C(=O)Nc3ccc(S(=O)(=O)Nc4onc(C)c4C)cc3)n2)cc1	-3.4	26.6	-1.6	0.4	-1.4
Cc1ccc(-c2cc(-c3ccccc3)nc(Cl)n2)cc1	-10.0	1.6	4.8	0.3	-0.7
N=C1C(c2nc3ccccc3s2)=C(O)CN1NC(=O)c1ccco1	5.3	46.8*	7.8	-0.2	-1.1
COc1ccc(NC(=O)c2sc3nc(-c4cccnc4)ccc3c2N)cc1OC	-2.1	43.5*	-1.1	-2.3	0.1
C/C(=N\Nc1ccc2nncn2n1)c1cccs1	3.0	34.6*	1.6	1.5	-2.1
CCN1C(=O)CSc2ccc(C(=O)NCc3ccc(OC)cc3)cc21	-11.1	-11.9	-4.5	-0.7	-3.9
CC1(C)Cc2c(sc(/N=C/N3CCCCC3)c2C#N)C(C)(C)N1	7.4	31.1*	-5.6	-4.2	0.4
C[C@@H]1CN([C@H](C)CO)C(=O)c2cc(N(C)C)ccc2O[C@@H]1CN(C)Cc1ccncc1	/	/	/	-1.3	/
C[C@@H]1CN([C@@H](C)CO)C(=O)c2cc(NC(=O)c3ccncc3)ccc2O[C@@H](C)CCCCO[C@@H]1CN(C)S(=O)(=O)c1cn(C)cn1	/	/	/	1.8	/
COC(=O)c1ccc(Oc2c(C)oc3c(CN4CCN(C)CC4)c(O)ccc3c2=O)cc1	-0.4	21.6	+	-1.0	-1.9
CCSc1nc(N)c2c3c(sc2n1)CN(C)CC3	-0.9	/	/	/	/
CC(C)n1c(=O)c2ccccc2n1Cc1cn(-c2ccccc2)nn1	/	/	120.3*	1.1	0.4
c1ccc(-c2nc3c(ccc4ccccc43)[nH]2)nc1	24.4	33.3*	15.5	/	-9.8
SMILES	Rv3671c protease	GDH-TPI inh	Mtb FBA inh	BioA inh	FadD28 binding
CCc1ccc(-c2cc(C(=O)O)c3ccccc3n2)s1	/	38.2*	151.8*	0.0	-2.6
Cc1cc(=O)oc2cc(OCC(=O)NCCCN3CCCC3=O)ccc12	-7.2	10.1	17.9	-1.2	-3.9
COc1ccccc1-c1ccc2c(c1)O[C@H](CN(C)C(C)=O)[C@H](C)CN([C@H](C)CO)S2(=O)=O	/	/	/	-1.2	/
Cc1ccc(C(=O)NNC(=O)c2nn(-c3ccc(F)cc3)ccc2=O)cc1	1.2	33.3*	-4.5	-1.5	-2.1
COc1cccc(/C=N/NC(=O)c2cc3c(OC)c(OC)ccc3[nH]2)c1OC	/	33.0*	-3.1	/	-1.0
CC1(CC(=O)N/N=C/c2ccc(-c3ccc(Cl)cc3)o2)OCCO1	-11.6	54.6*	0.2	-1.8	0.2
CCN(C)c1ccc(/C=N\n2nnnc2N)cc1	-5.1	23.0	28.1*	-1.2	-1.9
CCOC(=O)/C(=C\C=C\c1ccccc1)NC(=O)c1ccccc1	-5.3	67.4*	3.3	-0.2	-1.5
CCc1ccc(Nc2ncc3c(n2)CC(c2ccc(OC)cc2)CC3=O)cc1 (stereo unspecified)	-0.6	13.8	3.1	0.2	-2.1
CC(C)Cn1c(-c2ccccc2)nc(=S)c2c1CCCC2	0.5	33.6*	-0.5	-2.0	-1.1
COc1ccccc1CNC(=O)C[C@@H]1C[C@H]2c3cc(NC(=O)C4CCC4)ccc3O[C@H]2[C@H](CO)O1	/	/	/	-2.4	/
O=C(O)c1ccccc1N=Nc1ccc(O)cc1	-2.8	35.8*	-5.7	0.4	-1.0
CCN(C(=O)COC(=O)/C(C#N)=C/c1cc(C)n(CCOC)c1C)c1c(N)n(Cc2ccccc2)c(=O)[nH]c1=O	/	36.8*	4.7	9.7	-0.7
CC(=O)c1sc(NC(=O)C2COc3ccccc3O2)nc1C (stereo unspecified)	2.4	16.6	5.4	15.4	-1.4
COc1ccc(C#Cc2ccc3c(c2)[C@H]2[C@H](CCN2S(=O)(=O)c2ccccc2C)[C@@H](CO)N3C)cc1	/	/	/	-1.9	/
COc1ccc(/C=N\NC(=O)c2ccccc2Br)cc1COc1ccccc1	-14.3	12.0	-0.8	-0.2	-0.6
O=C(N/N=C/c1ccncc1)c1cc2ccccc2cc1O	/	18.2	-1.3	1.5	-4.1
Cc1ccc(CCNC(=O)C2CCCN(S(=O)(=O)c3c(C)noc3/C=C/N(C)C)C2)cc1 (stereo unspecified)	-9.5	53.1*	-2.2	-3.5	-0.4
CS(=O)(=O)c1ccc2nc(NC(=O)c3ccc(=O)[nH]c3)sc2c1	-0.2	82.6*	-0.5	/	-1.9
CCCOc1ccc(/C=N/n2nnnc2N)cc1OC	/	30.0	8.5	-1.3	-2.3
Cc1cccn2c(=O)c3cc(C#N)c(=NC(=O)c4ccco4)n(Cc4ccco4)c3nc12	4.6	9.2	+	1.1	-1.4
O=C(NCc1ccncn1)[C@@H]1[C@@H](CO)[C@@H]2Cn3c(ccc(-c4cccc(F)c4)c3=O)[C@@H]2N1CC1CC1	/	/	/	8.6	/
C[C@H]1CN([C@@H](C)CO)C(=O)c2cccc(NS(=O)(=O)c3ccc(Cl)cc3)c2O[C@@H]1CN(C)CC1CC1	/	/	/	1.1	/
CC1Cc2ccccc2N1C(=O)COC(=O)c1cccnc1Cl (stereo unspecified)	1.0	5.5	0.9	20.7	-4.6
c1ccc(-c2ccc(-c3ccccn3)s2)nc1	-2.9	28.7	+	-2.1	-0.9
C[C@@H]1CCCCO[C@H](CN(C)C(=O)Nc2ccc(F)cc2)[C@@H](C)CN([C@@H](C)CO)C(=O)c2cc(NS(=O)(=O)c3cn(C)cn3)ccc2O1	/	/	/	0.7	/
CC(OC(=O)/C(C#N)=C/c1ccco1)C(=O)N(C)c1ccccc1 (stereo unspecified)	-6.8	32.3*	-5.0	1.2	-5.5

Compound activity as filed in PubChem BioAssay.
